# Glioma ERSR ind = ER stress response induction in glioma; Potency, µM, inactives show at the highest dose activation, actives largely listed as activators; 420,000 tested, 0.02% active; AID 602332; U87-MG GRP78 promoter luciferase reporter, 16 h; also: series mostly up to about 76 µM; % of control where 0% means no effect; nearly all actives have a fitted effect of over 35% in size
#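 ERSR induction read as luciferase luminescence (Bright-Glo, 10 min at room temperature) in stably transfected human U87-MG glioma cells exposed to compounds for 16 h, using GRP78 as sensor.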
# TrxR1 inh = blocks rat thioredoxin reductase 1 | 390,000 tested, 1% active | AID 588453 | recombinant rTrxR1, NADPH fluorescence consumption, selenite substrate | Potency, µM (doses to about 114 µM), inactives show at the top dose activity change, negative = inhibition, most hits filed as inhibitors | O89049; also: % is scaled to controls: 0 for no effect and ±100 for the full control effect; nearly all actives have a fitted effect of over 65% in size
#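 Rat TrxR1 (90 nM in the dispensed reagent) was pre-reduced with 400 uM NADPH for 5 min at room temperature, then incubated with compound for 15 min. After 400 uM selenite was added, NADPH fluorescence (Ex 340/Em 450 nm) was followed for 8 min.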
# Apoferritin bind = binds horse apoferritin like a general anesthetic. apoferritin/1-aminoanthracene competitive binding, fluorescence. Potency, µM (doses to about 77.5 µM), without a hit: at the highest dose activity change, negative = displacement, hits mostly inhibitors. 350,000 tested, 0.074% active. AID 485281; also: % is scaled to controls: 0 for no effect and ±100 for the full control effect; nearly all actives have a fitted effect of over 20% in size
# Target sequence (P02791 2-175 limits assumed): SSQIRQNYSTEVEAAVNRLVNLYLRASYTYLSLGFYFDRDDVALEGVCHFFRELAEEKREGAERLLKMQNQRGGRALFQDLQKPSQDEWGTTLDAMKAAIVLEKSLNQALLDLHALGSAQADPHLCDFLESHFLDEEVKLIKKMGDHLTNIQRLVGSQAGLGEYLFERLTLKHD
#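 Horse-spleen apoferritin (10 uM) was mixed with 50% saturated 1-aminoanthracene in PBS, exposed to compounds for 10 min at room temperature, and read for fluorescence (ex 380 nm, em 535 nm). Competitive displacement was fitted with a four-parameter Hill equation.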
# 12-LOX inh = blocks human arachidonate 12S-lipoxygenase. P18054. purified 12hLO, xylenol orange hydroperoxide absorbance. Potency, µM (highest dose often 108 µM), without a hit: top-dose activity change, negative = inhibition, usual class: inhibitors. 580,000 tested, 1.1% active. AID 1671190; also: % is scaled to controls: 0 for no effect and ±100 for the full control effect
#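 Purified human 12hLO at 150 nM in 25 mM Hepes, 0.01% Triton X-100, pH 7.0, preincubated 15 min at room temperature with compound. Reaction started with 40 uM arachidonic acid, 30 min at room temperature. Hydroperoxide measured by Fe-xylenol orange, 573/405 nm absorbance ratio.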
# TrxR1 substrate = substrates of rat thioredoxin reductase 1; O89049; 390,000 tested, 0.01% active; purified TrxR1 substrate turnover, NADPH consumption readout; Potency, µM (doses to about 114 µM), without a hit: at the highest dose activity change, negative = substrate turnover; AID 588456; also: % is scaled to controls: 0 for no effect and ±100 for the full control effect; nearly all actives have a fitted effect of over 50% in size
#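 Rat TrxR1, dispensed at 90 nM, was prereduced with 400 uM NADPH (final) for 5 min at ~22 deg C, then incubated with compound 15 min before 400 uM selenite. A first-read NADPH fluorescence drop versus no-compound background flagged substrates.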
# mIDH1 inhibitor = human IDH1 R132H inhibition. O75874. IDH1-R132H enzyme, NADPH consumption, diaphorase/resazurin fluorescence. Potency, µM (series often up to 76.6 µM), for inactives: top-dose activity change, negative = inhibition, actives largely listed as inhibitors. 390,000 tested, 0.093% active. AID 602179; also: % is scaled to controls: 0 for no effect and ±100 for the full control effect; nearly all actives have a fitted effect of over 65% in size
# Target sequence (O75874 whole entry R132H, stated change not applied): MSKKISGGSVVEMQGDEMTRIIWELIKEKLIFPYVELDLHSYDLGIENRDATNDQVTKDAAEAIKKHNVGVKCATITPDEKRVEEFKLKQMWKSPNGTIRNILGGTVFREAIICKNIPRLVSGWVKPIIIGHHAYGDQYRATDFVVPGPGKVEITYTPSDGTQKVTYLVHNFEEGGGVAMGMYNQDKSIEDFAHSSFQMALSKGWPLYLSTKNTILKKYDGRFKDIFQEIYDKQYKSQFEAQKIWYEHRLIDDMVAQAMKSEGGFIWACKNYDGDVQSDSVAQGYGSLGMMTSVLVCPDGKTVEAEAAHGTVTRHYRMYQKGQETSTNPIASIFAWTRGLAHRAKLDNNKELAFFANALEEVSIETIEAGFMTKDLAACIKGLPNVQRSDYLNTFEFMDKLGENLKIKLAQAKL
#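 IDH1-R132H (0.5 ug/mL) preincubated 30 min with compound, then NADPH (0.016 mM) and alpha-KG (2 mM) added; 80 min at RT, pH 7.5. Remaining NADPH coupled via diaphorase/resazurin to fluorescence (540/590 nm); concentration-response curves normalized to no-enzyme control.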
# An asterisk follows results filed as active; ? = inconclusive; / = not tested or not shown; ! = repeats disagree; [ ] = dose if it differs, or a comment. The list is not random: actives were taken first. Their share in the collection is about 1.7%. Calls follow the shape of the dose curve; as a rule, active = well fitted curve in the direction sought with a large enough effect; inconclusive = small, poorly fitted or top-dose-only effect, or another doubt; inactive = no such curve, though single readings can be large; an effect the other way counts as inactive or inconclusive. Potency is read from the fitted curve at half-maximal effect.
SMILES,Glioma ERSR ind,TrxR1 inh,Apoferritin bind,12-LOX inh,TrxR1 substrate,mIDH1 inhibitor
CN1/C(=C\C=O)C(C)(C)c2ccccc21,-3%,12%[57.1 µM],-10%,-2%,-8%,13%
Cc1cc(C)nc(CCNC(=O)C2CCC(=O)N(Cc3ccccc3F)C2)n1 (centres undefined),-3%,2%,-8%,-29%,-3%,-11%
O=C(Cc1ccccc1)N/N=C/c1cc(Br)cc(Br)c1O,-3%,32%,4%,-20%,3%,-5%
CCCCCCCC(=O)N/N=C/c1ccc([N+](=O)[O-])o1,-3%,?,?,-16%,-2%,-8%
c1cc(N2CCCC2)ccc1C(c1nnnn1C1CCCCC1)N1CCOCC1 (centres undefined),-1%,7.1µM*,-8%,-13%,6%[57.1 µM],4%
Cc1ccc(S(=O)(=O)NC(=S)NC2CCCCC2)cc1,-3%,3.5µM*,-7%,-7%,8%,-9%
CC(C)CNc1nc(-c2ccc3c(c2)CCC(=O)N3)cs1,/,/,/,13µM*,/,/
O=C(/C=C/c1ccco1)Nc1ccc(CN2CCOCC2)cc1,1%,-26%,-5%,59%,-11%,0%
S=C(NCCc1ccccc1)Nc1ccccn1,6%,-14%,-19%,22µM*,-4%,2%
Cn1cnc2c1c(=O)n(CC(=O)Nc1ccc3c(c1)OCO3)c(=O)n2C,/,/,/,23%,/,/
Cc1ccc(NS(=O)(=O)c2cc([N+](=O)[O-])ccc2NN)c(C)c1,/,/,/,40µM*,/,/
CC[N+]1(C)CCC(O)(c2ccc(OC)cc2)C(C(=O)c2ccc(OC)cc2)C1 (centres undefined),-14%,0.71µM*,/,-1%,4%,-1%
Cc1ccc(/C=C/C(=O)N2CCN(S(=O)(=O)c3ccc(C)c(C)c3)CC2)o1,-15%,18µM*,-9%,18µM*,-3%,7%
CCCOCCCNC(=O)c1c(C)noc1-c1ccccc1OC,/,/,/,35%,/,/
Cc1cc(C)n(-c2nc(Nc3ccccc3)nc(-n3nc(C)cc3C)n2)n1,-2%,16%,-4%,12%,10%,0%
CCOc1ccc2ccc(OCC)c(/C=C(\C#N)c3nc4ccccc4[nH]3)c2c1,/,/,/,-4%,/,/
COc1ccc(CC(=O)N2CCN(c3nc(-c4ccccc4)no3)CC2)cc1,/,/,/,8%,/,/
CN(C)Cc1c(O)ccc2c1O/C(=C\C=C\c1ccccc1)C2=O,-3%,79µM*,202%,-24%,-23%,0%
CCc1cnc(C)nc1N1CCC2(CC1)CC(c1ccccc1)C(=O)N2C (centres undefined),/,/,/,-2%,/,/
Cc1cc(=O)n(CC(=O)NC(C)c2ccccc2)c2c1c(C)nn2C (centres undefined),1%,13%[57.1 µM],-1%,50µM*,1%[57.1 µM],-6%
C=CCc1cc(C)ccc1OCC(O)CN1CCN(c2ccccc2)CC1 (centres undefined),-1%,11%[57.1 µM],-5%,?,4%[57.1 µM],9%
O=C(NC(=S)NCc1ccccc1)c1ccccc1,2%,?,-19%,40µM*,5%,-3%
COc1ccc2sc(/C=C/c3ccccc3O)[n+](C)c2c1,-3%,-4%[57.1 µM],-20%,40µM*,-5%[57.1 µM],0%
COc1ccc(C(=O)N2CCC3(CC2)NC(=O)N(c2cccc(Cl)c2)N3)cc1,/,/,/,1.8µM*,/,/
S=C(Nc1ccccn1)Nc1ccccc1Cl,?,-43%,4%,35µM*,8%[57.1 µM],3%
SMILES,Glioma ERSR ind,TrxR1 inh,Apoferritin bind,12-LOX inh,TrxR1 substrate,mIDH1 inhibitor
CC(=O)c1cn(CCOc2cc(C)ccc2C)c2ccccc12,0%,14%,-9%,-25%,5%,5%
CC1=C(C(=O)OCc2ccccc2)C(c2ccc(C(C)(C)C)cc2)NC(=O)N1CCCCCC(=O)O (centres undefined),-1%,-11%[57.1 µM],-15%,25µM*,-1%[57.1 µM],-15%
Cc1cccc(N2CCN(S(=O)(=O)c3ccc4c(c3)NC(=O)C(C)S4)CC2)c1C (centres undefined),-4%,28%[57.1 µM],-13%,-9%,7%[57.1 µM],-2%
CNC(=O)c1ccc2nc(-c3ccco3)c(-c3ccco3)nc2c1,-4%,4µM*,/,/,-5%,/
Cc1cc(C)n(CCC(=O)N2CCC(Cc3nc(C4CCOCC4)no3)CC2)n1,/,/,/,16%,/,/
Nc1cc(N)c(OCC(F)(F)F)cc1OCC(F)(F)F,5%,0.32µM*,?,/,-7%,16%
CCOc1ccc(C(NC(C)=O)c2cc(Cl)c3cccnc3c2O)cc1 (centres undefined),0%,22%[0.0914 µM],/,/,-6%,/
Cc1ccc(Cc2c(-c3ccc(F)cc3)nc3cc(C)ccn23)cc1,0%,/,/,20µM*,/,11%
CCCc1nc2ccc(C(=O)OC)cn2c1Cc1ccc(C)cc1,0%,/,/,10µM*,/,/
O=c1ccc(-c2ccccc2)nn1Cc1ccc(F)cc1Cl,-5%,33%,?,?,8%,0%
NCCCC[C@@H](C(=O)NCCCCCCCCCCC(=O)N1CCNCC1)n1cc(CCO)nn1,-4%,10%[57.1 µM],/,?,6%[57.1 µM],-13%
COc1ccc(C(NC(=O)/C=C/c2ccco2)c2ccc(OC)cc2)cc1,10%,25µM*,-18%,45µM*,0%,8%
O=c1oc2c3c(ccc2c2ccccc12)OCN(Cc1ccc(Cl)cc1)C3,-4%,31%,1%,?,12%,28%
COc1ccc2c(c1)CN(C(=O)C1CC1)CC[C@H]1COC(=O)N21,/,/,/,7%[176 µM],/,/
C=CCn1c(CN2C[C@@H]3C(C(=O)N(C)C)[C@@H]3C2)nc2ccccc21 (some centres undefined),/,/,/,50%,/,/
O=C1CCCN1CCCN1C(=O)[C@H]2CN(Cc3ccncc3)C[C@H]2C1=O,/,/,/,48%,/,/
O=C(COC(=O)/C=C/c1ccco1)NCc1ccc(Cl)cc1,-2%,79µM*,/,-1%,-3%,0%
CC1=C(C#N)c2nc(N)c(C#N)c(C)c2/C1=C\c1ccc(OCC(=O)O)c(Cl)c1,-1%,50µM*,0%,?,10%,?
